Screening results: PubChem, several laboratories
Insulin prom up: MIN6 insulin promoter up-regulation. MIN6 insulin promoter-GFP reporter, high-content imaging; active compounds read high. z-score at 5 µM. 0.3% of 190,000 active. AID 1625;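 active means z-score above 3 at 5 µM with at least 500 cells counted in the well; inconclusive means wells under 500 cells, flagged as cytotoxic or low count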
WT yeast gro inh: growth inhibition of WT yeast, mitochondrial fusion screen; inhibition, % at 10 µM; 2.1% of 190,000 active; mitochondrial fusion phenotypic screen, WT strain; in the data active means inhibition above about 58%; tested in S. cerevisiae
L major viab: Leishmania major promastigote growth inhibition. Leishmania major promastigotes, resazurin fluorescence viability. 9% of 200,000 active. inhibition, % at 10 µM; in the data active means inhibition above about 50%;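 further: promastigotes grown with compound for 44 hours at 28 °C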
ROMK primary: modulators of human ROMK potassium channel | Tet-inducible ROMK, thallium flux fluorescence; actives lie on both sides | B-score at 10 µM | 2% of 130,000 active | AID 1918;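 active means signal ratio slope over the read window, or its plate-corrected B-score, at least 3 SD from the plate mean, either direction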;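 further: B-score of the F/F0 ratio slope over 7 to 12 s after thallium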
Target sequence (P48048 whole entry, looked up): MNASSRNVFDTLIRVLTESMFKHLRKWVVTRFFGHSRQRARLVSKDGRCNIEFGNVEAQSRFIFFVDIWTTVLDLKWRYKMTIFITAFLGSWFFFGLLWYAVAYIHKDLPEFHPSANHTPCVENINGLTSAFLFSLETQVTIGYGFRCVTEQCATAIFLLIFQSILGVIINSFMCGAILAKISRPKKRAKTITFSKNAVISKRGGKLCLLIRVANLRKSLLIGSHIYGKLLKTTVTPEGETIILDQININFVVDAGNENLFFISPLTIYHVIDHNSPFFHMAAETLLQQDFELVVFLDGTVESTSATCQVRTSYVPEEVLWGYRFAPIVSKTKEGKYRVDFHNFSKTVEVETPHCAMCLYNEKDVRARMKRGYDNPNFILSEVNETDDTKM
Cl transport mod: modulates chloride dependent transport by human KCC2. Q9H2X9. KCC2 cells, thallium flux FluoZin-2 fluorescence. B-score of Tl+ flux slope (higher = more flux/activation; lower = inhibition) at 10 µM. 2.2% of 190,000 active. AID 1456;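 active means thallium flux slope and its plate-corrected score both differing from the plate sample mean at a set confidence after two filtering rounds, in either direction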;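 further: slope of fluorescence scaled to starting intensity during 10 to 20 s after thallium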
Insulin prom inh: TRM-6 insulin promoter activity inhibition; AID 1273; 0.9% of 130,000 active; inhibition, % at 2 µM; TRM-6 cells (human fetal islet line), insulin promoter-eGFP reporter, imaging; reporter expression induced with tamoxifen;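 active means inhibition above the mean plus 3 SD, with well images judged a real hit on visual review, cut at about 60% in these data, passing the limit was not always enough; inconclusive means inhibition over the cutoff but images rejected on review; inactive means inhibition not above the cutoff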
The depositor's hits bear a star; i = inactive; ? = inconclusive; · = no result given. In the library only some 12% were active in any assay of this set; here they are far more common.

SMILES	Insulin prom up	WT yeast gro inh	L major viab	ROMK primary	Cl transport mod	Insulin prom inh
COc1ccccc1CNc1cc(-c2ccccc2)ccc1OC	-0.5	8	36	·	0.47	31
O=C(CCN1CCN(c2ccccc2)CC1)N/N=C/c1ccccc1O	-1.4	-9	98*	-0.76	-0.13	·
COC(=O)c1cccc(NC(=O)CSc2nc(O)c(-c3ccccc3)c(=O)[nH]2)c1	-0.17	-7	-5	1.1	-0.74	·
O=C(c1cc2c(s1)CCCC2)N1CCN(S(=O)(=O)c2ccccc2C(F)(F)F)CC1	-0.4	46	77*	-0.02	-0.91	0
O=C(Nc1cccc(NC(=O)c2ccc(-c3cccc(Br)c3)o2)c1)c1ccco1	·	32	60*	0.0068	-1.1	·
COc1ccc(S(=O)(=O)N2CCN(C3CCCCCCC3)CC2)cc1	0.32	16	73*	-1.2	0.83	9
CCCc1cc(-c2nc(N)ncc2-c2ccc3c(c2)OCCCO3)c(O)cc1OC	-1	85*	31	0.52	-0.94	17
CCN(CC)c1ccc2cc(C(=O)NNC(=O)c3ccc(S(=O)(=O)N4CCCCC4)cc3)c(=O)oc2c1	2.2	1	92*	0.84	i	46
Cc1cccc(-c2nnc(SCC(=O)N3c4ccccc4CCc4ccccc43)n2C)c1	0.45	1	91*	-1	-0.74	-32
Cc1nn(-c2ccccc2)c(C)c1C(=O)OCC(=O)NC(=O)NC1CCCC1	-0.4	-2	5	·	0.05	35
Cc1ccc(Cl)cc1N1CCN(C(=O)C2CCN(S(C)(=O)=O)CC2)CC1	0.22	9	8	-0.63	-0.38	·
CCCc1nc2oc3cc(OC)ccc3c(=O)c2c(=O)n1Cc1ccco1	-0.17	-14	14	-0.52	-0.39	3
Cc1ccc(S(=O)(=O)/N=C(/Nc2c(C)n(C)n(-c3ccccc3)c2=O)c2ccc(Cl)cc2)cc1	0.09	4	4	·	·	-4
O=C(COC(=O)CCC(=O)c1ccc(F)cc1)Nc1cccc(S(=O)(=O)N2CCCC2)c1	-0.87	·	·	·	-1.8	·
COc1ccc(NC(C)=O)cc1NC(C)c1nc2sc(C)c(C)c2c(=O)[nH]1 (stereo not given)	0.12	-1	35	-0.35	1.3	·
O=C(O)c1ccc(N2CC3CC(C2)c2cccc(=O)n2C3)c(NC(=S)Nc2ccc(Br)cc2)c1 (stereo not given)	1	54	-3	·	0.66	-14
CCCCOc1cccc(-c2cc(C(=O)NNC(=S)NCC)c3ccccc3n2)c1	-0.17	-8	-7	·	-0.76	-27
COc1cc(C(=O)OCc2ccc(C)cc2)cc(NC(=O)c2cccs2)c1OC	-1.3	16	55*	·	-0.049	-19
COc1cccc2c1C(=O)C=C(C)C2=O	-0.31	28	99*	-1.9	1.1	19
CCOC(=O)C1CCN(Cc2ccccc2C(F)(F)F)CC1	0.36	-5	-5	0.79	0.53	9
CCNC(=O)N1c2ccc(OC)cc2C(C)=CC1(C)C	-0.18	9	23	0.14	·	64
Cc1cc(C(=O)N/N=C/c2cc(Br)ccc2OC(=O)c2ccc(Br)cc2)n[nH]1	-0.29	35	98*	·	0.51	-42
FC(F)(F)c1cnc2c(c1)Nc1ccccc1S2	0.52	13	-4	·	1.2	-6
CCOC(=O)COc1c(-c2ccc(OC)cc2)oc2ccccc2c1=O	·	-16	-2	-1	-0.2	-134
O=C(CSc1nc2ccccc2[nH]1)c1ccc(Cl)s1	·	1	80*	0.84	-0.2	11
SMILES	Insulin prom up	WT yeast gro inh	L major viab	ROMK primary	Cl transport mod	Insulin prom inh
COc1ccc(C(=O)NC(Nc2ccc(C)cc2)C(Cl)(Cl)Cl)cc1 (stereo not given)	-0.01	5	75*	·	0.9	12
COC(=O)c1cn(NC(=O)c2cnccn2)c(=O)c2ccccc12	0.15	31	-8	·	2.2	19
COCCCNc1nc(-c2ccncc2)nc2ccccc12	-2.3	-6	30	-0.98	-1.8	·
COc1cccc(CC2(CO)CCCN(Cc3cn[nH]c3-c3cc(C)ccc3C)C2)c1 (stereo not given)	-0.13	1	18	-2	0.08	·
CC1(C)Cc2ccccc2C(C(Cc2ccccc2)C(N)=O)=N1 (stereo not given)	·	-4	9	1.6	-0.31	6
O=C1NN=C(c2ccc(Br)cc2)CC1c1ccc(Cl)cc1 (stereo not given)	-0.9	58*	7	-1.5	-0.0031	·
NS(=O)(=O)c1ccc(NC(=O)CSc2ncn[nH]2)cc1	-0.9	-1	-9	0.6	0.54	0
COc1ccccc1N1CC(O)=C(c2nc3ccccc3c(=O)[nH]2)C1=N	-0.07	-15	99*	1.6	·	-23
CN1CCN(CCC(=O)Nc2ccc(OCc3ccccc3)cc2)CC1	0.03	-27	82*	·	·	·
Clc1ccc(-c2cn(-c3ccccc3)c3[n+]2CCS3)cc1	-0.61	-6	70*	·	0.14	·
